# A selection: hits, their analogues and other compounds. The true share with any hit is near 12%.
# JMJD2A Tudor inh – blocks the human JMJD2A Tudor domain; O75164; AlphaScreen JMJD2A-Tudor / H3K4me3 peptide binding; Potency, µM (series often up to 114 µM), without a hit: at the top dose activity change, negative = inhibition, hits mostly inhibitors; hit rate 4.4% among 390,000; further: on the % scale 0 is the no-effect control and ±100 the full control effect; nearly all actives have a fitted effect of over 50% in size
# BAZ2B inh – BAZ2B (human) inhibition; AlphaScreen BAZ2B-H3K14Ac peptide displacement; Potency, µM (titrated, usually from 114 µM), inactives show at the highest dose activity change, negative = inhibition, hits mostly inhibitors; hit rate 4.4% among 360,000; further: on the % scale 0 is the no-effect control and ±100 the full control effect; nearly all actives have a fitted effect of over 60% in size
#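 Inhibition is scored as reduced AlphaScreen emission. The BAZ2B/b-H3(5-23)K14Ac complex (50 nM each) in PBS pH 7.4, 0.01% Tween-20 meets compound (up to 110 uM) for 30 min at RT before bead addition.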
# Sfp PPTase inh – blocks B. subtilis Sfp PPTase activity | AID 1490 | Q9F4F7 | hit rate 3.5% among 310,000 | Potency, µM, for inactives: largest response in the series, negative = inhibition, most hits filed as inhibitors | Biochemical Sfp PPTase activity, qHTS;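 further: the enzyme is Sfp with the accession as filed and its product quenches rhodamine fluorescence; 0% = enzyme reaction without inhibitor and -100% = no enzyme wells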
#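 Fluorescence-quenching assay: 15 nM Sfp-PPTase preincubated 15 min at room temperature with compound, then 5 uM rhodamine-CoA and 12.5 uM BHQ-2-labelled YbbR peptide added. Fluorescence (ex 525/em 598 nm) read at start and after 30 min; difference gives rate.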
# G9a inh – inhibitors of human histone lysine methyltransferase G9a; Q96KQ7; G9a H3K9 monomethylation, AlphaScreen, 2 h; Potency, µM (titrated, usually from 102 µM), for inactives: at the highest dose activity, negative = inhibition, hits mostly inhibitors; hit rate 8.8% among 350,000; AID 504332; further: on the % scale 0 is the no-effect control and ±100 the full control effect; nearly all actives have a fitted effect of over 75% in size
#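 Readings reflect AlphaScreen signal from monomethyl-H3K9 antibody detection. HMT at 20 nM; substrate b-H3K9 500 nM; cofactor SAM 20 uM; 2 h RT reaction; compounds tested as titrations in qHTS with 15 min preincubation.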
# HP1b binding inh – blocks HP1-beta chromodomain binding to methylated histone tails; AlphaScreen HP1-beta / biotin-H3K9me3 peptide binding; Potency, µM (titrated, usually from 114 µM), inactives show top-dose activity change, negative = inhibition, usual class: inhibitors; hit rate 0.56% among 390,000; AID 540317; further: nearly all actives have a fitted effect of over 70% in size
#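 AlphaScreen: HP1-beta (50 nM) preformed 30 min with biotin-H3(1-18)K9me3 peptide (50 nM) in PBS pH 7.4, 0.01% Tween-20. Compound added for 30 min at RT, then streptavidin donor/nickel chelate acceptor beads (10 ug/mL) for 30 min.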
# PLK1 PBD block – inhibitors of human PLK1 polo-box domain binding; Plk1 PBD binding of FITC phosphopeptide, fluorescence polarization; P53350; Potency, µM, without a hit: max response, negative = inhibition, usual class: inhibitors; hit rate 2.8% among 360,000; further: series mostly up to about 57 µM; on the % scale 0 is the no-effect control and ±100 the full control effect; nearly all actives have a fitted effect of over 65% in size
# Target sequence (P53350 whole entry, looked up, the tested form may be a part): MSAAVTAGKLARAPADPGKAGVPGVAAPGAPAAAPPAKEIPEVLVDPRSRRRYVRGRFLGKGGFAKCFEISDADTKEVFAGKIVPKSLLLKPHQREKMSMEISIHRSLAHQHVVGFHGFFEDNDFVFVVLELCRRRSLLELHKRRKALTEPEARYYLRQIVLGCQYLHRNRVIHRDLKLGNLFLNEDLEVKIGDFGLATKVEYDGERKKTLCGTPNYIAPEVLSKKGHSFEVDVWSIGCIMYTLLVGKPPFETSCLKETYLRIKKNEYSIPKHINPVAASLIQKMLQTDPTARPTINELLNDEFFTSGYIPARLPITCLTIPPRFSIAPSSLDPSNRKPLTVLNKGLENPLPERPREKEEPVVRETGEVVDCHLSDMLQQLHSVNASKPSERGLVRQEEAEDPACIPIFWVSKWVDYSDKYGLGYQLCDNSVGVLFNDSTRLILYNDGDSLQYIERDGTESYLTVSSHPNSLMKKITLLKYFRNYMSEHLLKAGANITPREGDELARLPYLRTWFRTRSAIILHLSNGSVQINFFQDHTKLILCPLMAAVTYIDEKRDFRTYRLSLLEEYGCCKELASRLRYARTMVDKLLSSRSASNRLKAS
# * marks the source's active call; other numbers are inactive results; ? = inconclusive; · = no result shown; [ ] = dose if it differs, or a comment. The call rests on the fitted dose curve; in most records, active means well fitted curve in the direction sought with a large enough effect; inconclusive means small, poorly fitted or top-dose-only effect, or another doubt; inactive means no such curve, though single readings can be large; an effect the other way counts as inactive or inconclusive. Potency means the concentration at half of the fitted maximal effect.
SMILES,JMJD2A Tudor inh,BAZ2B inh,Sfp PPTase inh,G9a inh,HP1b binding inh,PLK1 PBD block
COc1cccc(/C=N/N2CCN(c3ccncc3S(=O)(=O)N3CCCCC3)CC2)c1,?,40µM*,-15%,50µM*,?,-2%
Cn1c(=O)c2cc(NC(=O)NCCc3cccs3)ccc2n1C/C=C/c1ccccc1,·,·,·,·,·,-8%
Cc1cc(C)c(S(=O)(=O)Nc2ncn[nH]2)cc1C,?,?,11%,?,15%,-11%
CCc1ccc(NC(=O)[C@H](C)NC(=O)C2CCN(C(=O)[C@@H](N)C(C)C)CC2)cc1,-3%,-16%,14%,50µM*,33%,-6%
CCOC(=O)Cc1c(C)nc2c(-c3ccc(Cl)cc3)c(C(F)(F)F)nn2c1C,170%,203%,·,307%[59 µM],250%,·
CCC(CC)C(=O)Nc1cc(OC)c(OC)cc1C(=O)O,-28%[11.4 µM],-29%,10%,-26%[59 µM],5%,19µM*
COC(=O)C1=C(C(=O)OC)[C@@H]2N(C)c3ccccc3[C@@]23C[C@@H](CO)N(C(=O)c2cc(C)oc2C)C3=N1,·,·,13%,·,·,·
O=C(NCc1ccncc1)c1ccc(S(=O)(=O)Nc2ccccc2)cc1,-8%,7%,·,7%,40%,4%
CCC(C)NC(=O)CN(c1ccc(OC)cc1)S(=O)(=O)c1ccccc1 (stereo not drawn),?,-2%,21%,11%,-15%,21µM*
COc1ccc(CNC(=O)C2CCC(=O)N(C3CCCCCC3)C2)c(OC)c1 (stereo not drawn),·,·,·,·,·,-4%
CCOC(=O)c1c(-c2ccccc2)oc2ccc(OCC)cc12,257%,301%,?,342%,268%,-2%
O=S(=O)(c1ccccc1F)N(Cc1ccco1)Cc1nnc(-c2ccccc2Br)o1,-16%,7%,-6%,79µM*,20%,-1%
CCc1nn2c(=O)cc(-c3ccncc3)nc2s1,-10%,·,·,·,·,·
Cc1nc2ncccn2c1-c1csc(Nc2ccc(S(N)(=O)=O)cc2)n1,-15%,-2%,-20%,·,24%,-9%
COc1ccc2cc(C3CC(c4cccs4)=NN3S(C)(=O)=O)c(Cl)nc2c1 (stereo not drawn),?,0%,14%,-7%[59 µM],-11%,6.7µM*
COc1ccccc1/C=C/C=N/n1c(-c2n[nH]c3c2CCC3)n[nH]c1=S,35µM*,-26%,22µM*,1.4µM*,?,?
COc1cc(NC(=O)CSc2nc3nc(C)c(Cc4ccccc4Cl)c(C)n3n2)cc(OC)c1,?,-11%,·,2%[59 µM],7%,·
CCc1ccc(N2C(=O)CC(NNc3nc4ccccc4s3)C2=O)cc1 (stereo not drawn),-20%,-11%,-12%,14µM*,21%,-3%
CCn1cc(-c2n[nH]c(=S)n2-c2ccc(C)cc2Br)c(=O)c2ccc(C)nc21,?,-5%,6%,10µM*,55%,0%
Cc1cc(C)n2c(NC3CCCCC3)c(-c3ccccn3)nc2n1,·,·,·,·,·,-12%
CN(Cc1ccccc1)C1CC(=O)N(c2ccc(C(=O)O)cc2)C1=O (stereo not drawn),-13%,9%,-23%,3.5µM*,50%,-3%
CC1CC(C)CN(C(=O)c2ccc3c(c2)N(Cc2ccccc2)CCS3)C1 (stereo not drawn),?,?,?,40µM*,11%,-21%
COc1cc(/C=C/C(=O)O)cc(Br)c1O,-4%,?,30%,20%[12.7 µM],28%,0%
CCOc1ccccc1N1CCN(C(=O)c2cc3cc(OC)ccc3[nH]2)CC1,?,?,-26%,35µM*,-9%,-7%
CCC(=O)N1CCCC(C)(C(=O)Nc2ccc(C)c(C)c2)C1 (stereo not drawn),·,·,·,·,·,-6%
SMILES,JMJD2A Tudor inh,BAZ2B inh,Sfp PPTase inh,G9a inh,HP1b binding inh,PLK1 PBD block
COc1ccc(-n2c(=O)cnc3cnc(OC)nc32)cc1,·,·,29%,4%[0.501 µM],·,·
Cc1ccc(NC(=O)CN(C)C(=O)CSc2ccccc2F)cc1,-7%,·,·,·,34%,21µM*
Cn1cnc([N+](=O)[O-])c1S(=O)(=O)Oc1cccc2ccccc12,-34%,·,·,·,-4%,8.4µM*
c1ccc(-c2nccc(-c3ccco3)n2)nc1,?,32µM*,7%,?,32%,4%
CC(C)(C)c1csc(NC(=O)c2ccccc2O)n1,-28%,-3%,1%,·,16%,-24%
CCOC(=O)NC(=O)CSc1ccc(S(=O)(=O)N(C)C2CCCCC2)cn1,-26%,11%,·,-10%[2.33 µM],57%,-13%
Cc1ccc(C(=O)CSc2nccn2-c2ccccc2)cc1,?,56µM*,?,32µM*,?,21µM*
C/C(=N\Nc1nc(-c2ccc(C)cc2C)cs1)c1cc2ccccc2oc1=O,-26%,5%,40µM*,?,22%,?
NC(N)=NCCC[C@H](N)C(=O)NCC(=O)N[C@@H](CC(=O)O)C(=O)N[C@@H](CO)C(=O)O,·,·,0%,·,·,·
O=C(CSc1nc(-c2cccc(Cl)c2)nc2cc(=O)[nH]n12)Nc1ccccc1,?,56µM*,·,-7%[59 µM],-1%,·
Cc1ccc(NC(=O)C2CCN(c3ncnc4sc(C)c(C)c34)CC2)cc1S(=O)(=O)N(C)C,-14%,-1%,·,14µM*,7%,8%
CCN(CC)CCCC1(CN)OCCc2ccccc21 (stereo not drawn),-3%,-1%,9%,25µM*,23%,1%
CCCN1CCN(C(=O)CCc2nnc3ccc(N4CCN(c5cccc(OC)c5)CC4)nn23)CC1,-20%,-7%,1%,·,42%,-3%
N#CC(Cc1ccc(O)c(O)c1)C(=O)N1CCc2ccccc21 (stereo not drawn),·,·,·,7.1µM*,·,·
O=S(=O)(c1ccc(=S)[nH]c1)N1CCCCCC1,4%,1%,·,?,32%,?
CCOC(=O)c1cccc(NC(=O)CC2C(=O)N(c3ccc(Cl)cc3)C(=O)N2C2CCCC2)c1 (stereo not drawn),-20%,-23%,·,-46%[59 µM],41%,·
C=CCSc1n[nH]c(-c2ccc(OCCCC)cc2)n1,17%,10%,15%,2%[12.7 µM],117%,-6%
COC(=O)C1=C2N(Cc3ccccc3)C(C)=C(C(=O)OC)C(c3ccccc3)N2C(=O)[C@](O)(C(=O)OC)C1 (stereo partly drawn),·,·,0%,·,·,·
Cc1ccc(O)c(CNc2cccc3cccnc23)c1,?,32µM*,?,·,?,-2%
COc1ccc(-c2cc(=O)c3ccccc3o2)cc1OC,·,·,35µM*,·,·,·
